JMJD2E inh = blocks human JMJD2E demethylase activity; B2RXH2; AID 2147; Potency, µM (titrated, usually from 57.1 µM), inactives show at the top dose activity change, negative = inhibition, most hits filed as inhibitors; JMJD2E catalytic domain, FDH-coupled NADH fluorescence (FDH is formaldehyde dehydrogenase); 230,000 tested, 1.6% active; active means well fitted inhibition curve with a large enough effect, not every such curve was filed as active; inconclusive means small, poorly fitted or top-dose-only effect, or another doubt; inactive means no such curve, though single readings can be large or run the other way;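 further: potency means the concentration at half of the fitted maximal effect; 0% = wells with enzyme and -100% = buffer wells without enzyme; nearly all actives have a fitted effect of over 50% in size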
ALDH1A1 block = inhibitors of human aldehyde dehydrogenase 1A1; P00352; Purified ALDH1A1, NADH fluorescence, propionaldehyde substrate; Potency, µM (doses to about 75.3 µM), for the others: at the highest dose activity, negative = inhibition, actives largely listed as inhibitors; 220,000 tested, 7.3% active; AID 1030; active means well fitted inhibition curve with a large enough effect, not every such curve was filed as active; inconclusive means small, poorly fitted or top-dose-only effect, or another doubt; inactive means no such curve, though single readings can be large or run the other way;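 further: potency means the concentration at half of the fitted maximal effect; plate controls were no enzyme wells and a reference inhibitor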
Target sequence (P00352 whole entry, looked up): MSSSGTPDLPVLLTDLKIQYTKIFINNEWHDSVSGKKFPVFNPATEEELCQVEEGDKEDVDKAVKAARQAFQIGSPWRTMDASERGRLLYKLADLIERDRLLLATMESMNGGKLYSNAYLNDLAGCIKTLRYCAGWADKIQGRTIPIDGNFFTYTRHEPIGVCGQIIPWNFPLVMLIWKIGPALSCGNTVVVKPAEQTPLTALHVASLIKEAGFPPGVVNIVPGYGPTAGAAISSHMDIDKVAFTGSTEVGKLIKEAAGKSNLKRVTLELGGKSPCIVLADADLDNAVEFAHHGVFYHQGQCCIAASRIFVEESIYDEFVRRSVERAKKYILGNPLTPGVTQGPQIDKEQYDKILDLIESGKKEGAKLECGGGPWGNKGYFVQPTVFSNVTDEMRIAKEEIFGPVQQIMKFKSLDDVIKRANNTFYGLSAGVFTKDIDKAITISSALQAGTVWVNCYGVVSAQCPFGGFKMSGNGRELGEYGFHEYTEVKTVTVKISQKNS
HPGD inh = blocks human HPGD enzyme activity; P15428; purified HPGD, NADH fluorescence kinetic, PGE2 substrate; Potency, µM, inactives show at the top dose activity change, negative = inhibition, actives largely listed as inhibitors; 150,000 tested, 4.3% active; AID 894; active means well fitted inhibition curve with a large enough effect, not every such curve was filed as active; inconclusive means small, poorly fitted or top-dose-only effect, or another doubt; inactive means no such curve, though single readings can be large or run the other way; further: potency means the concentration at half of the fitted maximal effect; on the % scale 0 is the no-effect control and ±100 the full control effect
Target sequence (P15428 whole entry, looked up): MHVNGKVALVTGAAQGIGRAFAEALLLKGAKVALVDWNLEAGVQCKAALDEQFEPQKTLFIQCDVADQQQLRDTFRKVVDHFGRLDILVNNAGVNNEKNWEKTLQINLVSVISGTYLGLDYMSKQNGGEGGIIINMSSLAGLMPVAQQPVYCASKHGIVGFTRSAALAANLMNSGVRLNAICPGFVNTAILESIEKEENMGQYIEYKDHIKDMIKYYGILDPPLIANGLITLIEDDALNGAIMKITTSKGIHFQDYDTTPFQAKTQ
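20 nM HPGD preincubated 15 min at room temperature with compound in 50 mM Tris-HCl pH 8, 0.01% Tween 20. Started with 1 mM NAD+ and 30 uM prostaglandin E2; NADH fluorescence (360/450 nm) read 5 times over 30-s intervals, last minus first.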
HTT cytoprotect = Huntington cell model cytoprotection by ATP luminescence | Potency, µM (doses to about 56.4 µM), for inactives: cytoprotection (ATP increase), usual class: activators | PC12 HTT-Q103 induced, cytoprotection, ATP luminescence, 40 h | AID 1471 | 230,000 tested, 0.14% active; further: potency means the concentration at half of the fitted maximal effect; % of control where 0% means no effect; nearly all actives have a fitted effect of over 45% in size
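Readout: ATPlite luminescence (ATP level). Model: stable PC12, inducible Htt exon1 Q103-GFP. Inducer: tebufenozide, 100 nM final. Compounds: dose series. No G418 in medium.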
HTT aggregate = mutant huntingtin aggregation inhibition. Potency, µM (series often up to 46.1 µM), for the others: top-dose activity change, negative = inhibition, usual class: inhibitors. AID 1688. 220,000 tested, 1.1% active. PC12 HttQ103-GFP aggregates, Acumen cytometry, 40 h; further: potency means the concentration at half of the fitted maximal effect; on the % scale 0 is the no-effect control and ±100 the full control effect; nearly all actives have a fitted effect of over 60% in size
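Inducible Q103 Huntingtin exon 1–GFP PC12 line, 1500 cells/well in phenol red free DMEM with 5% equine and 5% calf serum. Tebufenozide 100 nM induced expression; compounds titrated; aggregates quantified by cytometry.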
CBFb RUNX1 block = inhibitors of human CBF-beta and RUNX1 interaction; Q01196+Q13951; AlphaScreen CBFb-His/RUNX1-biotin binding, biochemical; Potency, µM (series often up to 59.8 µM), for the others: at the top dose activity, negative = inhibition, most hits filed as inhibitors; 230,000 tested, under 10 active; further: % of control where 0% means no effect
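Read-out: AlphaScreen. Format: His-CBF-beta with biotinylated RUNX1 (30 nM each) preincubated 20 min, compound 15 min, Ni-chelate plus streptavidin beads 90 min; room temperature throughout.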
The depositor's hits bear a star; ? = inconclusive; nt = no result given; [ ] = remark or other dose. Sampled rows, rich in hits. Any-hit rate of the full collection: about 9.8%. Unless noted, the call rests on the fitted dose curve; in most records, active means well fitted curve in the direction sought with a large enough effect; inconclusive means small, poorly fitted or top-dose-only effect, or another doubt; inactive means no such curve, though single readings can be large; an effect the other way counts as inactive or inconclusive.

SMILES	JMJD2E inh	ALDH1A1 block	HPGD inh	HTT cytoprotect	HTT aggregate	CBFb RUNX1 block
Cc1ccc(NC(=S)/C(=C(\[O-])c2ccc(Cl)s2)[n+]2cccc(CO)c2)cc1C	-6.0%	14.1µM*	nt	nt	-24.9%	10.7%
CN1C(=O)C(O)(CC(=O)c2cccc(-n3cccc3)c2)c2ccccc21 (stereo not drawn)	1.4%	?	-19.7%	-24.1%	4.5%	20.0%
COCc1cc(C)nc(OCC(=O)N/N=C/c2ccc(O)cc2O)c1C#N	25.1µM*	6.2%	nt	23.1%	?	?
Cc1cc(CC(=O)O)c(C)n1-c1ccc(Cl)cc1	nt	nt	nt	-8.0%	0.2%	nt
CCOc1ccc2nc(SCC(=O)c3ccc(Cl)s3)sc2c1	-0.9%	4.1%	?	-17.7%	-13.2%	3.0%
CCCn1c(=O)[nH]c2nc(-c3ccc(S(=O)(=O)O)cc3)[nH]c2c1=O	?	?	?	-14.4%	nt	-14.7%
CCN(CC)c1ccc(NC(=S)NCC2CCCO2)cc1 (stereo not drawn)	-8.5%	?	nt	-15.8%	-20.4%	-24.2%
C=CCn1c(SCc2nc3ccccc3nc2C)nnc1-c1ccoc1C	0.3%	1.58µM*	25.1µM*	9.8%	6.4%	2.6%
COc1ccc(/C(O)=C2\C(=O)C(=O)N(c3cc(C)on3)C2c2ccccc2OC)cc1 (stereo not drawn)	5.7%	22.4µM*	-23.9%	-11.5%	0.8%	-5.7%
O=S(=O)(Nc1nc2ccccc2nc1NCC1CCCO1)c1cccc(Cl)c1 (stereo not drawn)	?	nt	nt	21.9%[10 µM]	-5.7%[9.22 µM]	-2.3%
COc1ccccc1NC(CC(=O)c1ccccc1)C(=O)OCC(=O)c1ccc(C)c(C)c1 (stereo not drawn)	7.0%	7.08µM*	-17.1%	-3.8%[10 µM]	-4.4%	-12.9%
O=C(C[N+]1(CC#Cc2ccccc2)CCOCC1)c1ccc(Cl)cc1	-5.3%	22.4µM*	nt	-37.3%	3.6%	1.2%
Nc1ccc2cn[nH]c2c1	?	-4.3%	-18.9%	nt	?	1.6%
COc1ccc(Oc2ccc(N/C=C/C(=O)C(C)(C)C)cc2)cc1	?	?	nt	nt	-13.0%	1.2%
COC(=O)c1c(NC(=O)c2cccnc2)sc(C(=O)N(C)C)c1C	-11.8%	-5.5%	-24.2%	1.26µM*	2.0%	0.2%
O=C(Nc1ccccc1)Nc1ccc(F)c([N+](=O)[O-])c1	-4.0%	-6.4%	-10.0%	33.0%[10 µM]	?	4.3%
COc1ccc(NCc2ccc([N+](=O)[O-])s2)c(OC)c1	10µM*	25.1µM*	-14.2%	13.9%[10 µM]	?	nt
O=C1CN(C(=O)c2ccc(Br)o2)C(c2ccc(F)cc2)c2cc(Cl)ccc2N1 (stereo not drawn)	2.0%	22.4µM*	-20.1%	-65.0%	-27.3%	-5.8%
CCOC(=O)C1=C(C)NC(SCC(=O)O)=C(C#N)C1c1ccco1 (stereo not drawn)	?	?	?	-8.0%	1.8%	0.0%
CO/N=C(/C)CCC(=O)OC[C@@H]1O[C@H](C#Cc2ccccc2)C=C[C@@H]1Oc1ccc(C)cc1	nt	1.2%[13.5 µM]	nt	-42.5%[10 µM]	nt	17.2%[13.1 µM]
CC(=O)N(C1=C(N2CCOCC2)C(=O)c2ccccc2C1=O)c1ccc(C(=O)O)cc1	10µM*	nt	nt	0.2%[10 µM]	9.1%[9.22 µM]	-7.0%
CC(C)NC(=O)COC(=O)c1cc(Br)ccc1Cl	4.6%	-4.5%	22.4µM*	-8.7%[1.9 µM]	3.3%	1.3%
CC(/C=C/c1ccccc1F)=N\NC(=O)c1cccc(F)c1	4.7%	0.5%	nt	-20.4%	-30.2%	-5.1%
CCN(CC)S(=O)(=O)c1ccc2c(c1)[nH]c(=S)n2CC	-10.7%	17.8µM*	nt	7.3%	-14.1%	-2.9%
O=C(NCC1OCCCN1S(=O)(=O)c1cc(F)ccc1F)C(=O)NC1CCCCCC1 (stereo not drawn)	-3.6%	-4.4%	nt	-9.5%	-20.9%	14.6%
SMILES	JMJD2E inh	ALDH1A1 block	HPGD inh	HTT cytoprotect	HTT aggregate	CBFb RUNX1 block
COc1cccc([C@@H]2Oc3ccc(OC)cc3C[C@H]2OC(=O)NS(=O)(=O)c2ccc(F)cc2)c1	4.9%	4.7%	-8.1%	-23.5%	nt	-16.4%
Cc1ccc(C(=O)c2cc(C)sc2NC(=O)CN2CCN(C(=O)c3ccco3)CC2)cc1	-12.1%	25.1µM*	nt	18.7%[10 µM]	?	?
Cn1cccc1/C=N/n1c(-c2ccc(Cl)cc2)n[nH]c1=S	3.8%	10.7%	3.98µM*	3.8%[10 µM]	10.8%	8.3%
COc1cccc(-c2nc(-c3ccccc3)[nH]c(=O)c2C#N)c1	-2.9%	9.0%	15.8µM*	-17.9%	?	0.4%
O=C(COC(=O)/C=C/c1ccco1)Nc1cccc([N+](=O)[O-])c1	3.2%	25.1µM*	-14.0%	23.8%[10 µM]	?	-1.5%
O=C(O)c1cccnc1SCc1cccc(Cl)c1	11.9%	7.6%	nt	-21.5%	-2.7%	-3.7%
CC1CN(C(=S)SCCN2Cc3ccccc3C2=O)CC(C)O1 (stereo not drawn)	4.3%	-2.5%	-17.2%	-8.4%[1.9 µM]	?	1.9%
CCOc1ccccc1N1CCN(Cc2cnc(-c3ccccc3)[nH]2)CC1	2.6%	nt	nt	10.1%[10 µM]	-9.9%[9.22 µM]	-1.9%
NC(=O)COC(=O)c1cccnc1Nc1ccccc1F	-4.1%	11.2µM*	nt	-35.4%	2.3%	20.8%
CN(C(=O)CSc1nc2cc(Cl)ccc2c(=O)n1Cc1ccco1)C1CCS(=O)(=O)C1 (stereo not drawn)	1.2%	?	nt	-19.7%	-7.0%	0.8%
CC(OC(=O)c1oc2ccccc2c1CSC1CCCCC1)C(=O)NC(N)=O (stereo not drawn)	-0.2%	2µM*	-16.6%	-44.2%[10 µM]	?	1.4%
CCOc1ccc2nc(SCC(=O)NCc3ccco3)sc2c1	-20.6%	-3.0%	22.4µM*	-30.5%	-1.6%	-3.5%
Cc1ccc(C)c2[nH]c(=O)c(CN(Cc3nnnn3C3CCCCC3)CC3CCCO3)cc12 (stereo not drawn)	4.6%	1.78µM*	-16.0%	-7.5%[10 µM]	7.1%	5.1%
O=C(CO/N=C/c1ccccc1OC(F)F)NCc1cccs1	3.9%	8.1%	15.8µM*	6.1%[10 µM]	-1.5%	9.6%
COc1ccc(Cn2nnnc2C(c2ccncc2)N2CCOCC2)cc1 (stereo not drawn)	?	28.2µM*	-1.1%	-13.6%[10 µM]	-10.5%	4.2%

Assay outcomes as filed in PubChem BioAssay.
